# Compounds with a hit are over-represented: about 21% of the library has one in this group of screens.
# SARS PLpro yeast = qHTS of Yeast-based Assay for SARS-CoV PLP | 330,000 compounds, 0.19% hits | S. cerevisiae expressing SARS-CoV PLpro, growth rescue | AID 485353, 2010 | Potency, µM (series often up to 32.9 µM), most hits filed as activators; calls by dose curve; also: nearly all actives have a fitted effect of over 55% in size
# NS1 function inh = qHTS Assay for Inhibitors of Influenza NS1 Protein Function. Potency, µM (top dose mostly 46.1 µM). 270,000 compounds, 0.4% hits. AID 2326, 2010; calls by dose curve; also: actives are rising curves; nearly all actives have a fitted effect of over 50% in size
#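 Compounds were scored for reversing the slow growth caused by influenza A NS1 in S. cerevisiae, measured by optical density at 600 nm. Assay medium contained 2% galactose at pH 6.0; NS1-free yeast of the same strain were the positive control.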
# Pf growth 96h = Primary qHTS for delayed death inhibitors of the malarial parasite plastid, 96 hour incubation. Potency, µM (series often up to 28.7 µM), actives largely listed as inhibitors. 320,000 compounds, 6.9% hits. P. falciparum luciferase reporter growth, 96 h
#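 Readout is luminescence from an integrated firefly luciferase in P. falciparum. Red cells, 2% hematocrit and 0.05% parasitemia final, were cultured with compound through two parasite generations (96 hours) at 37 C, 5% CO2.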
# CHX counter = Cycloheximide Counterscreen for Small Molecule Inhibitors of Shiga Toxin; AID 2314, 2010; cell reporter, cycloheximide protein synthesis inhibition counterscreen; max response, %; 300,000 compounds, 12% hits; in the data active = max response mostly above about 13%, no sharp cut-off; inactive = mostly below about 14%; also: read at 38.3 µM for the half of the compounds with a filed dose
# Pf growth 48h = Primary qHTS for delayed death inhibitors of the malarial parasite plastid, 48 hour incubation | AID 504832, 2011 | Potency, µM (series often up to 28.7 µM), hits mostly inhibitors | 310,000 compounds, 5.9% hits | P. falciparum luciferase growth in erythrocytes, 48 h
#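 Luminescence readout; reporter = integrated firefly luciferase in P. falciparum. RBC culture at 2% hematocrit, 0.1% parasitemia final, 37 C/5% CO2; decreased signal taken as growth inhibition.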
# Shiga inhibitor = A qHTS for Small Molecule Inhibitors of Shiga Toxin. inhibition, % at 38.7 µM. 290,000 compounds, 9.2% hits. Vero cells, Shiga toxin protein synthesis inhibition reporter. AID 2315, 2010; in the data active = inhibition mostly above about 28%, no sharp cut-off; inactive = mostly below about 43%
# Numbers stand for hits; . = inactive; ? = inconclusive; / = not tested or not shown; [ ] = another dose, or the depositor's remark. Unless noted, calls follow the shape of the dose curve; as a rule, active = well fitted inhibition curve with a large enough effect; inconclusive = small, poorly fitted or top-dose-only effect, or another doubt; inactive = no such curve, though single readings can be large or run the other way.
SMILES,SARS PLpro yeast,NS1 function inh,Pf growth 96h,CHX counter,Pf growth 48h,Shiga inhibitor
CC(C)(C)c1ccc(OCc2nc(-c3ccccn3)no2)c(Br)c1,/,.,.,84.5,.,95.9
Cc1ccc(CNC(=O)c2cc(COc3c(F)cccc3F)on2)s1,.,.,.,.,.,.
Clc1cccc(-c2ccc(C=Nc3ccc(N4CCOCC4)cc3)o2)c1,.,.,10.4µM,.,.,.
COc1ccccc1OCC#CCNC1CCCCC1C (stereo unspecified),.,.,.[1.15 µM],.,.,.
C[C@@H]1C[C@H]2[C@H]3C[C@@H](F)C4=CC(=O)C=C[C@]4(C)[C@@]3(Cl)[C@@H](O)C[C@@]2(C)[C@@H]1C(=O)COC(=O)C(C)(C)C,/,/,4.78µM,/,4.78µM,/
Cc1nccc2c1[nH]c1ccccc12,.,.,.,.,.,.
O=c1c2ccccc2n(Cc2ccc(F)cc2)c(=O)n1C1CCCC1,.,.,13.1µM,.,?,.
Cc1ccc2c3c(c(SCC(=O)Nc4nccs4)nc2c1)CCCC3,.,.,.,.,.,.
Cc1ccc(S(=O)(=O)c2c(N)n(/N=C/c3ccco3)c3nc4ccccc4nc23)cc1,.,.,?,.,6.6µM,.
CCCc1nc(SCC(=O)Nc2nnc(CC)s2)c2c(=O)n(C)c(=O)n(C)c2n1,.,.,.,.,.,.
COc1ccccc1NC(=O)C1=C(C)N(c2ccccc2)C(=S)NC1c1cccc(C(F)(F)F)c1 (stereo unspecified),?,?,?,.,/,.
CN1CCN(c2nc3c(c(=O)[nH]c(=O)n3C)n2CC(N)=O)CC1,.,.,13µM,.,?,.
CC(=O)Nc1ccn(C2OC(C(COC(C)=O)NC(=O)C(Cc3ccccc3)NC(=O)OC(C)(C)C)C(OC(C)=O)C2OC(C)=O)c(=O)n1 (stereo unspecified),/,/,/,.,/,.
CCN1C(=O)[C@@H]2[C@@H](c3ccc(-c4ccc(C(C)=O)cc4)cc3)N3CCCC[C@@]3(C(=O)OC)[C@@H]2C1=O,.,/,12µM,/,10µM,/
CC(=O)N1N=C(c2ccc(C)cc2)OC1c1ccc(Br)cc1 (stereo unspecified),.,.,.,17.4,.,.
Cc1ccc(NC(=O)c2cnn(-c3ccccc3)c2C)cc1,.,.,.,32,.,/
CCc1cc(SC#N)cc(CC)c1NC(=O)CCl,?,?,?,.,10.4µM,.
COc1ccc(C2c3c(oc4ccc(Cl)cc4c3=O)C(=O)N2CCN2CCOCC2)cc1 (stereo unspecified),.,.,.,13.0,?,.
Cc1ccc(NC(=O)NCc2cccn2C)cc1C,.,.,.,18,.[0.00184 µM],59
O=C(c1cc(C2CC2)nc2ccccc12)N1N=C(C(F)F)CC1(O)C(F)F (stereo unspecified),.,.,?,.,.,.
O=C(NN=C1CCN(Cc2ccccc2)CC1)c1ccccc1,.,.,?,.,.,.
CCOC(=O)/C(=C/c1c2ccccc2cc2ccccc12)NC(=O)c1ccccc1,.,.,?,.,?,.
O=C(O)c1cccc(Cn2cc(Cl)cn2)c1,.,.,.,.,.,.
Cc1occc1C(=O)N/N=C/c1cccs1,.,.,.,33,.,84
Cc1ccc(C(=O)NCCN2CCOCC2)c(Cl)c1,.,.,.,13,.,28
SMILES,SARS PLpro yeast,NS1 function inh,Pf growth 96h,CHX counter,Pf growth 48h,Shiga inhibitor
COc1ccc(N2C(=O)CC2(/C=C/c2ccccc2OC)C(=O)NC2CCCC2)cc1 (stereo unspecified),.,.[9.22 µM],.,.,11.7µM,.
CCCC[n+]1c(-c2ccc(Cl)cc2Cl)csc1Nc1ccccc1,.,.,1.7µM,.,3.7µM,.
COc1ccc(OC)c(CN2CCCCCC2)c1,.,.,.,.,.,.
Cc1ccc(C(=O)Nc2ccncc2)o1,.,.,/,.,.,.
COc1ccc(NC(=O)N2c3ccc(OC)cc3C(C)=CC2(C)C)cc1,.,.,.,.,.,.
O=C(COC(=O)c1ccccc1NCc1ccco1)Nc1ccc2c(c1)OCO2,.,.,.,26.6,.,62.2

# Bioassay records deposited in PubChem by National Center for Advancing Translational Sciences (NCATS).
